The list is not random: actives were taken first. Their share in the collection is about 19%.
DT40 TDP1 CPT: DT40-hTDP1 cell growth loss with CPT; chicken DT40 Tdp1-/-;hTDP1 cells + 20 nM CPT, ATP luminescence, 48 h; Potency, µM (top dose mostly 46.2 µM), inactives show at the top dose activity change, negative = growth inhibition, usual class: inhibitors; 420,000 tested, 12% active; AID 686979; further: potency means the concentration at half of the fitted maximal effect; on the % scale 0 is the no-effect control and ±100 the full control effect; nearly all actives have a fitted effect of over 55% in size
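Chicken DT40 Tdp1-/- cells stably complemented with human TDP1 were seeded at 400 cells/well in medium containing 20 nM camptothecin, exposed to pin-transferred compounds, and grown at 37 °C for at least 48 hr. Viability was read as ATP luminescence.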
IL-1B inflam inh: inflammasome signaling inhibition, IL-1 beta readout. THP-1 LPS/ATP IL-1B secretion, AlphaLISA, 16 h; stronger effect = lower value. activity change, % at 57.5 µM. 360,000 tested, 4.7% active; in the data active means activity change below about -50%; inconclusive means mostly about -30% to -49%; further: on the % scale 0 is the no-effect control and ±100 the full control effect
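Secreted IL-1B measured by AlphaLISA bead assay after 16 h compound exposure of THP-1 cells; compounds (final up to 57.5 uM) added 1 h before LPS (250 ng/mL) and ATP (1.25 mM) stimulation; lower signal means less secretion.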
DT40 TDP1 no CPT: qHTS for Inhibitors of human tyrosyl-DNA phosphodiesterase 1 (TDP1): qHTS in cells in absence of CPT; 420,000 tested, 15% active; DT40 Tdp1-/- hTDP1 cells, no CPT, ATP luminescence, 48 h; Potency, µM (highest dose often 46.2 µM), inactives show at the highest dose activity change, negative = growth inhibition, hits mostly inhibitors; AID 686978, 2013; further: potency means the concentration at half of the fitted maximal effect; on the % scale 0 is the no-effect control and ±100 the full control effect; nearly all actives have a fitted effect of over 55% in size
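Chicken DT40 Tdp1-/- cells complemented with human TDP1, screened without camptothecin (DMSO vehicle only), 400 cells/well. Compounds pin-transferred, cells incubated at 37 °C for at least 48 hr. Growth read as ATP-dependent luminescence (CellTiter-Glo, 30 min at RT).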
HepG2 tox: kills HepG2 cells in TGF-b inhibitor counter-screen. HepG2 CAGA-GFP viability, ATP luminescence, 18 h. Potency, µM (series often up to 46.1 µM), inactives show at the highest dose activity change, negative = cytotoxicity, hits mostly cytotoxic. 410,000 tested, 0.76% active; further: potency means the concentration at half of the fitted maximal effect
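CellTiter-Glo luminescence gave cytotoxicity after 18 hours at 37 degrees C. The cells were HepG2 CAGA-GFP in 1% FBS DMEM, stimulated with 500 pg/mL TGF-beta after compound addition. %Activity was normalised to no-cell wells (complete cell-killing) and DMSO (no toxicity), and curves were fitted and classified.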
S-ASM inh: inhibitors of human secretory acid sphingomyelinase; P17405; 340,000 tested, 0.006% active; placental ASM, HMU-PC fluorogenic substrate, 60 min; Potency, µM (highest dose often 57.5 µM), without a hit: at the highest dose activity change, negative = inhibition, usual class: inhibitors; AID 504937; further: potency means the concentration at half of the fitted maximal effect
Target sequence (P17405 47-631 limits assumed): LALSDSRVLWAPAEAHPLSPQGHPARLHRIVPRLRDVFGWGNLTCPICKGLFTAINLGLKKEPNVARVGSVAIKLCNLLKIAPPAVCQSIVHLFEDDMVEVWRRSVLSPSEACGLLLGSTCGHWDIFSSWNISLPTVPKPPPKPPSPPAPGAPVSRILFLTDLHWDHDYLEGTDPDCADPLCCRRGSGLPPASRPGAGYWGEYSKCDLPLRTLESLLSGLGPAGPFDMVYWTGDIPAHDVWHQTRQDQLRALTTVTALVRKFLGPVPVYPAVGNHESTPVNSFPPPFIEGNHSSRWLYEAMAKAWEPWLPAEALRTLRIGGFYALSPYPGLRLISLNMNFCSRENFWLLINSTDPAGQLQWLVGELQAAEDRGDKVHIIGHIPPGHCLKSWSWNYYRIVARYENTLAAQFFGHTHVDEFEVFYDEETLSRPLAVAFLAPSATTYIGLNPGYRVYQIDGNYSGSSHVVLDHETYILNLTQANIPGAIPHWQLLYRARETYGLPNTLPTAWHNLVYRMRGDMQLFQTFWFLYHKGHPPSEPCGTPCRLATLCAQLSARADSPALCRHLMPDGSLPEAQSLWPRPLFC
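Steps: dispense placental human ASM, pin compound, wait 10 min at room temperature, add HMU-PC0 substrate at 9 uM final, incubate 60 min at 37 °C, add stop solution raising pH to 10, read fluorescence.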
TGFb inhibitor: inhibitors of TGF-b signaling; HepG2 CAGA-GFP TGF-b/SMAD3 reporter, GFP fluorescence, 18 h; TGF-beta stimulated, 500 pg/mL final; Potency, µM (doses to about 46.1 µM), without a hit: at the highest dose activity, negative = inhibition, usual class: inhibitors; 410,000 tested, 1.2% active; further: potency means the concentration at half of the fitted maximal effect; on the % scale 0 is the no-effect control and ±100 the full control effect; nearly all actives have a fitted effect of over 65% in size
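GFP signal (ex488/em500-530) from TGF-beta-stimulated HEPG2 CAGA-GFP cells, 500 pg/mL final, 18 h at 37 degrees C in DMEM plus 1% FBS, normalized to unstimulated and DMSO-stimulated controls.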
Numbers without * were called inactive; i = inactive; ? = inconclusive; . = not tested or not shown. Unless noted, the call rests on the fitted dose curve; in most records, active means well fitted curve in the direction sought with a large enough effect; inconclusive means small, poorly fitted or top-dose-only effect, or another doubt; inactive means no such curve, though single readings can be large; an effect the other way counts as inactive or inconclusive.

SMILES	DT40 TDP1 CPT	IL-1B inflam inh	DT40 TDP1 no CPT	HepG2 tox	S-ASM inh	TGFb inhibitor
CCOc1cc(C2c3c(oc4ccc(F)cc4c3=O)C(=O)N2Cc2ccc(C)cc2)ccc1O (stereo unspecified)	1.3µM*	.	?	-17%	.	14%
CCCn1cc(S(=O)(=O)c2cccc(Cl)c2)c(=O)c2cc(F)c(N3CCOCC3)cc21	?	.	?	-2%	.	?
CC(=O)N(C)N1c2ccccc2CCc2ccccc21	?	27	15µM*	-19%	0%	?
C1=C(c2ccc3c(c2)CN(Cc2cccn2-c2ncccn2)CCO3)Cc2ccccc21	?	.	0%	.	.	.
COc1ccc(S(=O)(=O)N2CCOC2CNC(=O)C(=O)NCC(C)C)cc1 (stereo unspecified)	-19%	12	-22%	8%	2%	6%
O=[N+]([O-])c1ccccc1/C=C/C=N/Nc1ccc(S(=O)(=O)Nc2ccc(Cl)cc2)cc1[N+](=O)[O-]	16µM*	-14	18µM*	-11%	-15%	-10%
CC(C)(C)n1ncc2c(=O)n(Cc3ccc(SC(=O)O)cc3Cl)cnc21	.	.	.	-10%	.	-15%
Cc1ccc(-c2nc(S(=O)(=O)c3ccc(C)cc3)c(SCC(N)=O)o2)cc1	-5%	15	?	-27%	-1%	-21%
O=C(Cc1ccc(Cl)cc1)c1c[nH]c(C(=O)NCCCN2CCOCC2)c1	-8%	5	-22%	-17%	-1%	8%
OCCNc1nc(NCCC2=CCCCC2)nc(N2CCOCC2)n1	21µM*	-5	21µM*	-16%	4%	-1%
NC(=O)c1ccccc1NC(=O)/C=C/c1ccc(Cl)cc1	?	-14	16µM*	-32%	-1%	-3%
Cc1cc(C)c2nc(/N=C(\N)NC(=O)Nc3ccccc3)nc(C)c2c1	23µM*	-9	18µM*	-16%	.	?
Cc1cc(CSCc2ccc(Cl)cc2)no1	2%	-21	-3%	-7%	-1%	-1%
Cc1ccc(NC(=O)COc2coc(CN3CCc4ccccc43)cc2=O)cc1Cl	23µM*	-6	15µM*	-28%	-3%	?
Oc1ccc(Br)c(CN2CCN(c3ncc(Cc4ccccc4)cn3)CC2)c1	?	-19	?	.	.	.
Cc1ccc(C(=O)NCC(=O)NCC(=O)OCc2ccc(Cl)cc2)cc1	-14%	-98*	-8%	12%	3%	-9%
C=CCNC(=O)c1ccccc1NC(=O)C1CCN(S(=O)(=O)c2ccc(SC)cc2)CC1	-15%	-16	?	23%	1%	18%
CCn1c(=O)cc(OCC(=O)NC(C)c2ccc3c(c2)OCCO3)c2ccccc21 (stereo unspecified)	?	?	?	-3%	1%	-6%
COc1ccc(NC(=O)CN2C(=O)COc3ccc(S(=O)(=O)N4CCCCC4)cc32)cc1Cl	?	.	15µM*	-14%	.	?
CN(C)C(=O)CCC(=O)N1CCCC(N2CCN(c3cccc(C(F)(F)F)c3)CC2)C1 (stereo unspecified)	4%	12	-19%	0%	4%	-1%
O=C(NCCS(=O)(=O)c1ccc(Br)cc1)c1ccc(Cl)cc1	-15%	-7	-2%	-6%	1%	0%
CCOc1ccccc1CN1CCN(Cc2cn(C)nc2-c2ccccc2)CC1CCO (stereo unspecified)	-9%	-1	1%	0%	-1%	13%
Cc1c(C(=O)N2CCOCC2)oc2c1-c1nn(CC(=O)NCc3cccc(Cl)c3)cc1CC2	?	.	16µM*	-3%	.	-17%
CC1CN(S(=O)(=O)c2ccc(C(=O)Nc3nnc(-c4ccco4)o3)cc2)CC(C)O1 (stereo unspecified)	23µM*	7	?	-28%	-2%	-8%
COc1ccc(C(=O)Nc2ccc(N3CCN(Cc4ccccc4)CC3)cc2)cc1	-14%	24	-17%	0%	8%	-2%
SMILES	DT40 TDP1 CPT	IL-1B inflam inh	DT40 TDP1 no CPT	HepG2 tox	S-ASM inh	TGFb inhibitor
O=C1CN(S(=O)(=O)c2ccccc2Cl)CCN1	2%	3	-3%	33%	3%	-1%
C=CCOC(=O)C(C#N)c1nc2ccccc2nc1N1CCC(C(=O)OCC)CC1 (stereo unspecified)	?	-17	18µM*	-32%	0%	-5%
O=C(NNC(=O)c1cc(S(=O)(=O)N2CCOCC2)ccc1Cl)c1ccc(F)cc1	-28%	19	-20%	3%	.	-3%
CCOC(=O)N1CCN(c2cc(NCCC(=O)O)c3c4c(onc24)-c2ccccc2C3=O)CC1	?	-64*	?	-11%	-17%	92%
c1ccc(-c2nc(NCC3CC3)nc3ccsc23)cc1	16µM*	23	?	-17%	.	-5%
COc1ccc(-c2csc3ncn(Cc4ccccc4)c(=O)c23)cc1	?	-10	?	6%	-2%	39%
O=C(NCCSc1ccc(Cl)cc1)c1ccco1	-2%	0	-12%	0%	1%	-3%
CCCn1nc(NC(=O)C2CCCO2)c2cc3cccc(C)c3nc21 (stereo unspecified)	-26%	-1	15µM*	-10%	i	15%
CCCCn1c(SCC(=O)NCCCOC)nc2c(sc3ccccc32)c1=O	-8%	.	-13%	-9%	.	-3%
Cc1snc2sc(C(=O)c3ccc(F)cc3)c(N)c12	10%	5	-2%	-3%	-3%	-3%
N#C/C(=C/c1ccc(N2CCCCCC2)o1)c1cccc(F)c1	?	-27	21µM*	-16%	-11%	64%
CCOc1ccccc1CNC(=O)CCCn1c(=O)c2cccn2c2ccc(F)cc21	?	.	12µM*	-9%	.	0%
O=C(O)c1ccc(N2C(=O)c3ccc(C(=O)c4cccc([N+](=O)[O-])c4)cc3C2=O)cc1	5%	9	-23%	-5%	-9%	-11%
Cc1cccc(NS(=O)(=O)c2ccc3c(c2)CCN3C(=O)C2CCC2)c1	18µM*	.	18µM*	-18%	.	?

Screening data from PubChem.
